# Data: PubChem BioAssay (NCATS)
# Records with an inconclusive call do not appear. Calls of active or inactive are those of the source. Calls come from the whole dose curve.
# Assay: Confirmatory qHTS for VERO E6 Cytotoxicity Assay: Counterscreen for SARS-CoV-2 CPE Assay (AID 1508605); note: nearly all actives have a fitted effect of over 60% in size
# Details: cell viability luminescence; series mostly up to 20 µM; activity change, negative = cytotoxic: at the top concentration
# % is set by controls: 0 for no effect and ±100 for the full control effect; potency is the fitted concentration of half-maximal effect.
Structure (SMILES),Potency,"activity change, negative = cytotoxic"
CC/C(=C(\c1ccccc1)c1ccc(OCCN(C)C)cc1)c1ccccc1,10 µM (active),
O=C1Nc2ccc(Cl)cc2[C@@](C#CC2CC2)(C(F)(F)F)O1,,-24.9% (inactive)
CC(CN(C)C)CN1c2ccccc2CCc2ccccc21 (centres undefined),,-17.3% (inactive)
CCCCc1oc2ccccc2c1C(=O)c1cc(I)c(OCCN(CC)CC)c(I)c1,,-14.9% (inactive)
